Data taken from PubChem BioAssay (NCI).
This is part of a sample that, as a whole, favours compounds with a hit. Of some 83,000 tested, about 20% had one in any assay.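 The endpoint reported here, percent growth, reads 100 for growth as untreated, 0 for no net growth and -100 for all cells dead.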 Values without a mark were called inactive. The source made the active and inactive calls. Rule for the calls: active = growth percent below 10; inactive = the rest.

Assays:
Experiment in all cases: NCI-60 one-dose screen, 48 h (100 = growth as untreated, 0 = no growth, -100 = all killed)
Conditions in all cases: 10 µM unless noted
[1] = test system: SK-MEL-2 melanoma
[2] = test system: SN12C renal
[3] = test system: UO-31 renal
[4] = test system: TK-10 renal
[5] = test system: ACHN renal
[6] = test system: CAKI-1 renal
[7] = test system: A498 renal
[8] = test system: CCRF-CEM leukemia
[9] = test system: MOLT-4 leukemia

Structure (SMILES)	growth [1]	growth [2]	growth [3]	growth [4] [%]	growth [5]	growth [6]	growth [7] [%]	growth [8]	growth [9]
Nc1cc(Br)cc2c1[nH]c(=O)c1ccccc12	112%	88.6%	81.4%	104	102%	82.5%	92.5	93.2%	80.5%
COc1ccc(-c2cc(C(=O)N3N=C(c4ccc(N)cc4)CC3c3ccc(Cl)cc3)c3cc(OC)ccc3n2)cc1 (stereo not drawn)	88.5%	84.5%	57%	101	47%	90.5%	87.8	23.1%	32.5%
Cn1cc(-c2nonc2-c2c[nH]c3ccccc23)c2cc(Br)ccc21	41%	55%	36.8%	53.3	40.3%	26.3%	40.3	31%	17.8%
O=C(C[C@]1(O)C(=O)Nc2ccc(Br)cc21)c1ccco1	94.5%	90%	75.4%	125	109%	93.4%	103	104%	102%
O=C1C(Cl)=C(Nc2ccccc2)C(=O)c2ccccc21	-65.9% (active)	-73.5% (active)	-42.5% (active)	172	-86.5% (active)	-83.6% (active)	46.9	-10.5% (active)	-20.1% (active)
CCOC(=O)NCCCC(=O)NCCc1ccccc1	110%	106%	90.3%	104	111%	99.5%	106	108%	101%
Cc1ccc(C2CC(c3cccc(Nc4ccncc4)c3)=Nc3c(N)nc(N)nc3N2)cc1 (stereo not drawn)	71.1%	61.2%	75.3%	99.8	56.1%	72.3%	86		33.4%
COc1cc(/C=N/NC(=O)c2ccc(-n3cc(-c4ccccc4)nn3)cc2)cc(OC)c1OC	98%	80%	88.2%	99.2	70.7%	65.3%	71.1	55.1%	78.3%
COC(=O)c1ccc2cc(OC)c(OC)cc2c1	134%	104%	100%	103	106%	91.6%	75.4	91%	85.8%
COc1ccc2cc(-c3nc4ccc(C)cn4c3NCc3ccco3)c(=O)[nH]c2c1	105%	76.1%	47.8%	71	45.4%	50.8%	43.8	62.3%	52.7%
CCOC(=O)/C(=C(/C)NCC(C)C)c1cc(O)c(O)c2c(C)cc(=O)[nH]c12	69.1%	42.9%	59.3%	77.7	47.8%	51.4%	79.2	11.2%	10.5%
